Results on 93 compounds are retold here after PubChem BioAssay AID2099 (Broad Institute, 2009).

In all, about 330,000 compounds went through this assay and about 230 (0.07%) were called active. The sample holds actives, similar compounds and a random draw of the others, so the mix is not that of the screen. A number with no mark means an inactive call.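 How the source made its calls: active means more than half of a compound's replicate wells show inhibition beyond 50%, single wells judged on their own value; inconclusive means some, but no more than half, of replicates pass 50% inhibition; inactive means no replicate passes 50% inhibition.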

Broadly, the inhibition is the change of the read-out against control, counted positive when it falls.

For this assay, the target named is Lysine-specific demethylase 4C (Homo sapiens) (UniProt Q9H3R0). Briefly: inhibitors of GASC-1 histone demethylase, primary screen, biochemical, fluorescence, DELFIA europium (AID 2099).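 Further: signal counts dimethyl H3K9 product captured on neutravidin plate; 0% = median of DMSO wells and 100% = 0.3 times that DMSO median.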 The conditions noted are these: GST-JMJD2C(1-420) H3K9me3 demethylation, at 2.35 µM, active compounds read high.
Lysine-specific demethylase 4C (Homo sapiens), sequence (Q9H3R0 1-420 limits assumed): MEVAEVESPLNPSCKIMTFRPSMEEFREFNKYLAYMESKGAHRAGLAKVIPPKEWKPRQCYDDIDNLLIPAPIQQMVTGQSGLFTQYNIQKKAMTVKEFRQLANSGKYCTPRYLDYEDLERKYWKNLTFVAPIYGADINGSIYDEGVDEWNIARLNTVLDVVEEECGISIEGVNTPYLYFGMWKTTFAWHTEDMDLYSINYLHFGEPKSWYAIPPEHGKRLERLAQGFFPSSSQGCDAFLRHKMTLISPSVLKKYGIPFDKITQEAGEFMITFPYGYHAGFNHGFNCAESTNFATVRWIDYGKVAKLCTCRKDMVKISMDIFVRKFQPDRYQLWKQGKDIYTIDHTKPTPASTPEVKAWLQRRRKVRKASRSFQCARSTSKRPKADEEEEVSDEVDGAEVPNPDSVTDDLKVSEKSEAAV
Regarding `Cc1nnc(SC(C(=O)c2ccccc2)c2ccccc2)[nH]c1=O` (stereo not drawn), the inhibition was -3.86%.

For the compound `Cc1cc(NC(=O)CCC(=O)N(Cc2ccccc2)C(C(=O)NC2CCCC2)c2ccc(C)o2)no1` (stereo not drawn), the inhibition was -25.8%.

As to `CC(=O)Nc1ccc(Nc2ncnc3c2nnn3Cc2ccccc2Cl)cc1`, the inhibition is 1.4%.

On to `CCOC(=O)c1ccc(NC(=S)N2CCN(c3ccccn3)CC2)cc1`, for which the inhibition was 21.6%.

Regarding `Cc1ccc(NS(=O)(=O)c2ccc(F)cc2)nc1`, the inhibition was -1.74%.

For the compound `COc1cccc(CN(C)C(=O)CC23CC4CC(CC(C4)C2)C3)c1OC`, the inhibition was 8.93%.

On to `Cc1ccc(CSc2nc3[nH]ncc3c(=O)[nH]2)cc1`, for which the inhibition was -14.5%.

Regarding `COCc1cc(C)nc2sc3c(=O)n(-c4cccc5ccccc45)nnc3c12`, the inhibition is -7.85%.

`C=CCc1cc(S(=O)(=O)c2ccc(O)c(CC=C)c2)ccc1O`: the inhibition was 11.5%.

As for `CCc1cc2c(=O)n(-c3ccccc3)c(SCC(=O)O)nc2s1`, the inhibition was -0.0126%.

Take `O=C(CSc1nc(=O)n2ccccc2n1)Nc1ccc2c(c1)OCCO2`: the inhibition was -1.16%.

Take `O=C(c1cc2ccccc2s1)N1CCN(c2ccccn2)CC1`: the inhibition is -6.37%.

In the case of `CC(C)N(Cc1nnc(-c2ccc(Cl)cc2)o1)C(=O)C1=COCCO1`, the inhibition was 0.031%.

Regarding `O=C(N1CCCCC1)N1CCN(C(=O)N2CCCCC2)CC1`, the inhibition was -0.997%.

As for `CC1CC(C)(C)CC2(C1)NC(=O)N(CC(=O)Nc1nccs1)C2=O` (stereo not drawn), the inhibition was 12%.

As to `O=C(COC(=O)c1ccccc1NC(=O)c1ccco1)Nc1ccc2c(c1)OC(F)(F)O2`, the inhibition was -7.33%.

As to `COc1cccc2cc(C(=O)NCc3ccc(C)cc3)c(=N)oc12`, the inhibition is 0.845%.

Consider `COc1cccc(NCCC(=O)c2cccc([N+](=O)[O-])c2)c1`, for which the inhibition was 4.3%.

On to `CCC(C(=O)Nc1ccc(C(C)C)cc1)c1ccccc1` (stereo not drawn), for which the inhibition was -16%.

On to `O=C(O)CCCn1cc(NC(=O)COc2cccc(Cl)c2)cn1`, for which the inhibition is -414%.

For the compound `CCOC(=O)C(=Cc1ccccc1OC)C(=O)OCC`, the inhibition was -1.48%.

Regarding `CCc1ccc[n+](-c2nc([O-])sc2C=O)c1`, the inhibition was 22.8%.

On to `CN(C)/C=N/c1cc(=O)n(C)c(=O)n1CC1CC1`, for which the inhibition is -0.734%.

For the compound `O=C(O)C1CCN1C1CCCCC1` (stereo not drawn), the inhibition is -9.8%.

Consider `CC1CN(C(=O)COC(=O)c2cccc(NS(=O)(=O)c3ccccc3)c2)CC(C)O1` (stereo not drawn), for which the inhibition is -11.9%.

Consider `COc1cc2c(cc1OC)CC1(CCCCC1)N=C2`, for which the inhibition was 2.64%.

Consider `O=C(CC(NS(=O)(=O)c1ccc(Cl)cc1)c1ccco1)NC1CCCC1` (stereo not drawn), for which the inhibition was -10.3%.

In the case of `O=C(CSCc1c(Cl)cccc1Cl)NN1C(=O)c2ccccc2C1=O`, the inhibition is -14.7%.

For `CCC(CO)Oc1cc(NC(=O)c2cccc(F)c2)c2ncn(C(C)C)c2c1` (stereo not drawn), the inhibition was -5.85%.

Consider `CC(C)=CCN1CCN(Cc2cc3ccccc3[nH]2)CC1CCO` (stereo not drawn), for which the inhibition is -4.87%.

Take `CCCCc1ccc(S(N)(=O)=O)cc1`: the inhibition was 1.85%.

For `Cc1noc(C)c1C(=O)OCC(=O)N1CCN(S(=O)(=O)c2ccc3ccccc3c2)CC1`, the inhibition is -0.0421%.

`COC(=O)c1c(NC(=O)CN(c2ccc(C)c(C)c2)S(C)(=O)=O)sc2c1CCCC2`: the inhibition is 5.54%.

With `CCCCn1c(N)c(N(CC(C)C)C(=O)c2cccc(S(=O)(=O)N3CC(C)OC(C)C3)c2)c(=O)[nH]c1=O` (stereo not drawn), the inhibition is -2.81%.

Turning to `Cc1ccc2nc(-c3ccc(NC(=O)CN(C)S(=O)(=O)c4ccccc4)cc3)sc2c1`, the inhibition was -15.6%.

With `O=C(c1ccc(S(=O)(=O)N2CCCC2)cc1)N1CCN(c2ccccc2F)CC1`, the inhibition was 5.37%.

As to `N#Cc1c(N2CCCCC2)nc(N)c2c(N)nc(SCC(=O)O)cc12`, the inhibition was 65.6% (active).

Take `Cn1ccnc1-c1nnn(-c2ccc(F)cc2)n1`: the inhibition is 1.58%.

`Cc1ccccc1CN1C[C@@H]2C[C@@H](c3ccc4nsnc4c3)N3CCC[C@@]23C1=O`: the inhibition was 10.6%.

On to `COc1ccc(CNC(=O)C(=O)N2CCC3(CC2)OCCN3S(=O)(=O)c2ccc(C)cc2)cc1`, for which the inhibition is 28.1%.

Take `CC(=O)NCCc1ccc(S(=O)(=O)Nc2ccc(C)c(S(=O)(=O)N3CCOCC3)c2)cc1`: the inhibition is -18.7%.

Regarding `O=C(CN1C(=O)NC2(CCCCCC2)C1=O)NCc1ccc(F)cc1`, the inhibition is 2.24%.

As to `C/C(=N\NC(=O)CCn1nc(C)cc1C)C(C)(C)C`, the inhibition is -1.66%.

For the compound `Cc1noc(NS(=O)(=O)c2ccc(N3CC(O)=C(c4ccccc4)C3=N)cc2)c1C`, the inhibition was -10.1%.

In the case of `CCCC(=O)N1CCC(CCC(=O)NC2CC2)CC1`, the inhibition was 33.1%.

For `CN1CCN(S(=O)(=O)c2cccc(C(=O)Nc3cccc(S(N)(=O)=O)c3)c2)CC1`, the inhibition was -5.59%.

With `Cc1cccc(-c2noc(CCC(=O)NC3CCCC3)n2)c1`, the inhibition is 54.2% (active).

Consider `CC(=O)Nc1ccc(NC(=O)C(C)OC(=O)C2CC(=O)N(CCc3ccccc3)C2)cc1` (stereo not drawn), for which the inhibition is 0.0499%.

Consider `Cc1cc(NC(=O)[C@H](C)NC(=O)c2ccco2)ccc1Br`, for which the inhibition is -9.73%.

Consider `CCOc1ccc(N(C)Cc2cc(=O)oc3ccc(OC)cc23)cc1`, for which the inhibition was -5.29%.

As for `CC1CCN(C(=O)/C(=C\c2ccccc2F)NC(=O)c2ccccc2)CC1`, the inhibition was 0.57%.

Consider `O=C(CCCOc1ccccc1)NCc1ccco1`, for which the inhibition was 8.15%.

On to `O=C(NCc1ccc(F)cc1)C(c1ccccc1)N(C(=O)c1csnn1)C1CC1` (stereo not drawn), for which the inhibition is -35.4%.

In the case of `O=[N+]([O-])c1ncc(Br)cc1Nc1ccccc1`, the inhibition was -32.6%.

As for `NC(=O)c1ccc(N2CCOCC2)nc1`, the inhibition is -3.7%.

As to `CN(Cc1ccccc1)C(=O)C(=O)c1cn(CC(=O)N2CCCC2)c2ccccc12`, the inhibition is 11.9%.

`CCOc1cnc(-c2c(-c3ccccc3Cl)noc2C)o1`: the inhibition was 0.379%.

For the compound `CCOc1ccc(-n2c(N)c(C(=O)NCC3CCCO3)sc2=S)cc1` (stereo not drawn), the inhibition was -1.83%.

For `COc1ccc(-c2nnc(SC(=O)N3c4ccccc4Sc4ccccc43)o2)cc1`, the inhibition is -0.278%.

Regarding `COc1cccc(COC(=O)C2CCN(S(=O)(=O)c3cccs3)CC2)c1OC`, the inhibition was -2.56%.

With `CCC(=O)NC(Nc1cc(C)ccn1)(C(F)(F)F)C(F)(F)F`, the inhibition is -10.4%.

In the case of `O=C1C=C(c2ccccc2)CCC1`, the inhibition is -14.3%.

Turning to `CN(CCCC(=O)Nc1nccs1)S(=O)(=O)c1ccc(Cl)cc1`, the inhibition is 9.62%.

`CCC(CO)Oc1cc(NC(=O)c2cccc3ccccc23)c2ncn(C(C)C)c2c1` (stereo not drawn): the inhibition was 51.8% (active).

`CN(C)S(=O)(=O)c1ccc(N2CCCC2=O)c([N+](=O)[O-])c1`: the inhibition is 7.65%.

With `COc1ccc(C2(CNC(=O)Cc3ccc(OC)c(OC)c3)CCCC2)cc1`, the inhibition was -23.7%.

Take `CC(C)n1c(=S)[nH]c2cc(C(F)(F)F)ccc21`: the inhibition was 9.24%.

For the compound `CN(C)c1nc(N)nc(CSc2nnnn2-c2cccc3ccccc23)n1`, the inhibition is -13.8%.

For the compound `COc1ccc(NS(=O)(=O)c2ccc(N3CCN(CCO)CC3)c([N+](=O)[O-])c2)cc1`, the inhibition was 1.9%.

`CCCCn1c(N)c(N(CC)C(=O)/C=C/c2ccco2)c(=O)[nH]c1=O`: the inhibition is -4.8%.

With `COc1ccc(C(CC(=O)c2ccccc2)S(=O)(=O)c2ccccc2)cc1` (stereo not drawn), the inhibition is -0.656%.

In the case of `COc1ccc(-c2nc3n(c(=O)c2C#N)CCS3)c(OC)c1`, the inhibition was -2.02%.

As to `Cc1ccc(C2=NN(C)c3nc4ccccc4n3C2)cc1`, the inhibition is 4.06%.

Consider `c1cc(-c2nn[nH]n2)ccc1CN1CCCCC1`, for which the inhibition is 12.9%.

Regarding `Cc1ccc2nc(C)c3c(c2c1)N(c1ccccc1)CC3`, the inhibition was 0.549%.

Regarding `O=S(=O)(NCCc1ccccn1)c1cc(Cl)cc(Cl)c1O`, the inhibition was 6.23%.

Turning to `CC(=O)Nc1ccc(NC(=O)CCN2C(=O)C3CC=CCC3C2=O)cc1` (stereo not drawn), the inhibition is 3.08%.

On to `COc1cc(OC)cc(-c2nnc(N(C)C(=O)c3ccncc3)s2)c1`, for which the inhibition is -7.55%.

As for `O=C(NCc1cccs1)c1ccc(CS(=O)Cc2ccccc2Cl)o1` (stereo not drawn), the inhibition is -4.03%.

As for `O=c1ccc2c(-c3ccccc3S(=O)(=O)O)c3ccc(O)c(O)c3oc-2c1O`, the inhibition was 79.5% (active).

With `O=C(OCC1O[C@@H](OC(=O)c2cc(O)c(O)c(O)c2)[C@@H](OC(=O)c2cc(O)c(O)c(O)c2)[C@@H](OC(=O)c2cc(O)c(O)c(O)c2)[C@@H]1OC(=O)c1cc(O)c(O)c(O)c1)c1cc(O)c(O)c(O)c1` (stereo partly drawn), the inhibition is 97.3% (active).

For `CCCCN1CCNC1=S`, the inhibition is 0.223%.

With `O=c1cc(-c2ccccc2)[nH]c2cc(F)ccc12`, the inhibition was 0.818%.

With `CCC(CO)Oc1cc(NCc2ccccc2)c2ncn(C3CCCC3)c2c1` (stereo not drawn), the inhibition is -1.07%.

With `CN(C(=O)c1ccccn1)c1nnc(-c2ccccn2)s1`, the inhibition was 58.4% (active).

For `C/C=C/C(=O)Nc1nnc(C(C)C)s1`, the inhibition was -0.768%.

With `Cc1ccc(C)c(NC(=O)CCC(=O)N/N=C2/CC(=O)CC(C)(C)C2)c1`, the inhibition was 3.28%.

In the case of `CCOc1ccc(NC(=O)CN(C)CC(=O)NC(C)c2ccccc2)cc1OCC` (stereo not drawn), the inhibition is 2.69%.

As for `C=CCSc1nc(Cc2ccc(Cl)cc2)nc2ccccc12`, the inhibition was -13.3%.

Consider `COc1ccc(NC(=O)C2CCC(CNc3c(N4CCCCC4)c(=O)c3=O)CC2)c(OC)c1` (stereo not drawn), for which the inhibition is -6.37%.

Turning to `N#CCc1c(C#N)c(N)nc(N2CCCC2)c1C#N`, the inhibition is 1.17%.

Turning to `C=CCN1C(=O)C(O)(CC(=O)c2ccc(Cl)cc2)c2ccccc21` (stereo not drawn), the inhibition is -1.48%.

Consider `CCOc1cc(CN2CCCC(CO)(Cc3ccc(F)cc3F)C2)ccc1OC` (stereo not drawn), for which the inhibition was -2.58%.
